Shown are actives, neighbours in structure and some others; about 1.7% of the full set was active somewhere.
eIF4H inh = inhibitors of RNA binding by human eIF4H; Q15056; inhibition, % at 35 µM; eIF4H fluorescence polarization binding assay; hit rate 0.94% among 290,000;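 note: calls also rest on retests at 20 µM and on dose response follow-up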
EBV gp42 block = inhibitors of Epstein-Barr virus glycoprotein 42 | hit rate 0.42% among 220,000 | Q1HVG2 | inhibition, % (tested at 21.74 µM) | AID 1085 | Fluorescence polarization binding assay, mP read-out; in the data active = inhibition above about 50%
Target sequence (Q1HVG2 whole entry, looked up): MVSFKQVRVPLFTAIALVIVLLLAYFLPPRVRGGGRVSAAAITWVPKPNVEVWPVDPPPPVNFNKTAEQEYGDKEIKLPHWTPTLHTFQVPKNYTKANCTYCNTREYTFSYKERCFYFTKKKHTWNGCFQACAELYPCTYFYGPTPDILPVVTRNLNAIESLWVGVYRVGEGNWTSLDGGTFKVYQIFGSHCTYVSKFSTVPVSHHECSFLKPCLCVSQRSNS
PABP FP inh = PABP-poly(A) binding inhibition; P11940; PABP-poly(A) RNA binding, fluorescence polarization; calls only at 35 µM; hit rate 1% among 290,000; AID 2014;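 note: calls also rest on retests at 20 µM and on dose response follow-up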
eIF4E 4G PPI = inhibitors of eIF4E and eIF4G interaction in translation initiation | inhibition, % at 21.7 µM | hit rate 0.37% among 220,000 | P63073+Q04637 | TR-FRET eIF4E-eIF4GI(517-606) binding, 2 h;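 active = inhibition above about 30%, limit read from the data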;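 note: 0% = full FRET control wells and 100% = background wells lacking eIF4GI fragment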
PABP1 MLLE inh = blocks PAM2 peptide binding to the PABP1 MLLE domain; P11940; GST-MLLE / FITC-PAM2 fluorescence polarization; inhibition, % at 20 µM; hit rate 0.36% among 360,000; AID 588489; in the data active = inhibition above about 35%, passing the limit was not always enough;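 note: plate controls were DMSO wells with GST-MLLE for no effect and wells lacking GST-MLLE protein for full effect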
The depositor's hits bear a star; i = inactive; ? = inconclusive; / = no result given; + = active, no number. Unless noted, the rule behind the calls is not given here.

SMILES | eIF4H inh | EBV gp42 block | PABP FP inh | eIF4E 4G PPI | PABP1 MLLE inh
CCOc1ccccc1OCC(=O)NCCc1ccc(S(N)(=O)=O)cc1 | -5 | -9 | i | -3 | -27
CN(CC(=O)Nc1cccc(F)c1)C(=O)c1cc([N+](=O)[O-])ccc1N1CCOCC1 | / | / | / | / | -14
O=C(C[n+]1cccc2ccccc21)c1ccc([N+](=O)[O-])cc1 | 8 | -14 | i | 4 | 4
CCCOc1ccc(-c2nc(SCc3ccccc3)[nH]c(=O)c2C#N)cc1OC | 5 | / | i | / | 5
CS(=O)(=O)Nc1ccc(C(=O)N2CC(=O)Nc3ccccc32)cc1 | -1 | / | i | / | -3
COC(=O)c1ccc(C)c(NC(=O)CCSc2ccc(Cl)cc2)c1 | 1 | 99* | i | 3 | 2
O=C1NC(=O)[C@@H]2C3c4ccccc4C=CN3[C@H](C(=O)c3cccs3)[C@H]12 (some centres not stated) | 126* | 88* | + | -15 | /
Cc1nn(C)c2c(=O)c(=O)c2n(C)[nH]1 | -5 | -11 | i | 0 | -9
COc1ccc(NC(=S)NC(NC(=O)c2cccc3ccccc23)C(Cl)(Cl)Cl)c([N+](=O)[O-])c1 (configuration not stated) | -8 | -19 | i | -35 | 32
COc1cc2c(C#N)c(N3CCCCC3)nc(N)c2c(N)n1 | 91* | -20 | + | -6 | -12
Fc1ccc(C2Nc3cccc4cccc(c34)N2)cc1 | 53* | / | + | / | 5
Cc1cc[n+](-c2[nH]c(=O)sc2/C=N/N=C(\[O-])c2ccncc2)cc1 | 100* | / | + | / | 41*
C[C@H]1Cn2cnc(C(=O)NCC(=O)OC(C)(C)C)c2C(=O)N1 | / | / | / | / | 4
COC(=O)/C(=C\c1ccc([N+](=O)[O-])o1)NC(=O)c1ccccc1 | 128 | 17 | + | -4 | -6
CCN(CC)C(=O)CC(c1cc(OC)c(OC)c(OC)c1)c1c(OC)cc(OC)c2ccc(=O)oc12 (configuration not stated) | -2 | -22 | i | -3 | -8
O=C(O)CCSc1nnc(SCC(=O)NCC(F)(F)F)s1 | 4 | -9 | i | 56* | -21
O=C(N/N=C/c1ccc(OC(=O)c2cccs2)cc1)c1ccccn1 | -8 | / | i | / | -3
Cn1cccc1/C=C1\SC(=S)N(NC(=O)c2ccccc2Cl)C1=O | ? | -173 | i | 9 | -127
COc1ccc(N2CCN(C(=O)CCNC(=O)Cn3ccc4ccccc4c3=O)CC2)cc1 | -1 | 6 | i | 78* | 2
O=C(c1ccoc1)N1CCC(CO)(CCc2ccccc2)CC1 | -12 | -8 | i | 4 | -9
COC(=O)/C(C(C)=O)=C(\C=C\N(C)C)N(C)C | 2 | -4 | i | -8 | 4
O=C1c2ccccc2C(=O)N1c1ccccc1 | / | / | / | / | -8
Cc1cccc(N2CCN(C(=O)Cc3cn(C)c4ccccc34)CC2)c1C | 112* | 38 | + | -3 | 19
Cc1nc2[nH]c(=S)[nH]c(=O)c2nc1C | / | / | / | / | 42*
COc1ccc(C(=O)Nc2ccc(N3CCN(C(C)=O)CC3)cc2)cc1[N+](=O)[O-] | + | 9 | + | 1 | /
SMILES | eIF4H inh | EBV gp42 block | PABP FP inh | eIF4E 4G PPI | PABP1 MLLE inh
COc1ccccc1N1CCN(C(=O)c2ccc3nc(-c4ccco4)c(-c4ccco4)nc3c2)CC1 | 92 | -5 | i | 7 | 13
Cn1c(CCC(=O)O)nc2cc(S(=O)(=O)N3CCCC3)ccc21 | / | / | / | / | -11
COc1ccc2c(c1OC)C(=O)N1C2SC[C@H]1C(=O)NC1CCCC1 (some centres not stated) | -11 | / | i | / | 41*
Cc1ccc(NC(=O)C2C3CCCC2C3c2ccccc2)cc1C (configuration not stated) | ? | 7 | + | -3 | -5
COc1ccc(NC(=O)Nc2cc(C)cc(C)c2)cn1 | 50 | 29 | i | 0 | 66*
CC(OC(=O)c1ccc(Cl)nc1)C(=O)N1CCc2ccccc21 (configuration not stated) | / | / | / | / | -6
CCN(C(=O)COC(=O)c1ccc(C=O)cc1)c1c(N)n(Cc2ccccc2)c(=O)[nH]c1=O | / | / | / | / | -6
NS(=O)(=O)c1ccc(CNC(=O)c2cccnc2Cl)cc1 | 10 | / | i | / | 2
CC1CCc2nc(N)c(C#N)c(-c3cccn3C)c2C1 (configuration not stated) | 97* | 3 | + | 1 | -27
Clc1ccc(C2=CC(c3ccco3)n3ncnc3N2)cc1 (configuration not stated) | ? | 80* | + | 9 | 160
O=C1C=CC(=Nc2cccc3c2C(=O)c2ccccc2-3)O1 | / | / | / | / | 56*
COc1ccc(C2=NNC(c3cc(Cl)cc4c3OCOC4)C2)c(O)c1 (configuration not stated) | 52* | -53 | i | -2 | /
CCN(CC(=O)Nc1ccc2c(c1)OCCO2)C(=O)/C=C/c1cc(Br)ccc1OC | / | / | / | / | -14
CCCCCC#CCC#CCC#CCC#CCCCC(=O)O | 85* | 37 | i | 36* | /
O=C(Nc1ccc(O)cc1)c1ccc2c(c1)C(=O)N(Cc1ccco1)C2=O | 30 | -10 | i | 2 | -20
Cc1cc(NC(=O)CSc2nnc(-c3ccccc3F)n2N)no1 | / | / | / | / | -7
O=C(CSc1ncn(-c2ccccc2)n1)Nc1nc2c(s1)CCCC2 | 74* | 6 | + | 0 | 19
Cc1cc(C)n(NC(=S)NC2CCCC2)c(=O)c1C#N | -2 | -12 | i | -7 | 45*
CC(=O)Nc1sc2c(c1C#N)CC(C)(C)NC2(C)C | -5 | 1 | i | 3 | 6
O=C(CC1SC(=O)N(c2ccccc2)C1=O)Nc1ccccc1 (configuration not stated) | -2 | 3 | i | 5 | 49*
COC(=O)c1cc(NC(=O)c2ccccc2)c(=O)oc1/C=C/Nc1ccc(Oc2ccccc2)cc1 | ? | 186* | i | -2 | i
CCCn1c(CCC(=O)O)ccc1-c1ccc(OC)cc1 | 53* | 10 | + | 4 | -25
CCNC(=S)N=Nc1c(O)[nH]c2ccc([N+](=O)[O-])cc12 | 15 | 7 | i | 2 | 45*
c1ccc(CN2CCN(C3=Nc4cccc5cccc3c45)CC2)cc1 | 94* | 13 | i | -3 | -22
CC/C(=N\NC(=O)c1ccc(-c2ccccc2)cc1)C12CC3CC(CC(C3)C1)C2 | 0 | -13 | i | -1 | -5
O=C1NC(c2ccc3c(c2)OCO3)Nc2ccccc21 (configuration not stated) | 8 | -12 | i | 5 | -8

Source: PubChem BioAssay (several laboratories)
